In the library only some 6% were active in any assay of this set; here they are far more common.
D1 antag = Antagonist of Human D 1 Dopamine Receptor: qHTS. D(1A) dopamine receptor (Homo sapiens), P21728. HEK293 TREx D1 cells, calcium flux, dopamine EC80; active compounds read low. activity change, negative = inhibition, % at 10 µM. 360,000 tested, 3.2% active. AID 504652, 2011; in the data active = activity change below about -30%; also: % is scaled to controls: 0 for no effect and ±100 for the full control effect
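Cells carrying a force-coupled, tetracycline-inducible human D1 receptor report calcium flux. Each well gets a 10 s baseline, compound with 180 s monitoring, then an EC80 dopamine stimulus with a second 180 s kinetic read.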
D3 ag = qHTS of D3 Dopamine Receptor Agonist: qHTS; D3R DiscoveRx beta-arrestin cells, luminescence, 90 min; max activation, %; 410,000 tested, 0.58% active; AID 652048, 2013; in the data active = max activation above about 30%; also: 0% is about no effect
Target sequence (P35462 whole entry, looked up): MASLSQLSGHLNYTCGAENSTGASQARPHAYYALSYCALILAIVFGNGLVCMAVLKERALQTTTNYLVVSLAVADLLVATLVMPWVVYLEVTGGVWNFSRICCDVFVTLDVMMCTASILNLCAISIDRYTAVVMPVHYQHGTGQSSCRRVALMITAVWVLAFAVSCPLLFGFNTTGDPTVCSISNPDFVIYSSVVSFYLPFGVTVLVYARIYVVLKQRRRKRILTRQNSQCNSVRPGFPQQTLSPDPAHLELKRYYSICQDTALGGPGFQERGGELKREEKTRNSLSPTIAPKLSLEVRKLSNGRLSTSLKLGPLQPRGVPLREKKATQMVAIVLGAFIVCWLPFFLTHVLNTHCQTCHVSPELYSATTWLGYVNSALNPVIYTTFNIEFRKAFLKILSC
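Cells at 1500/well, incubated overnight, then treated with pinned compounds (dopamine as control) for 90 min at 37 degrees C. DiscoveRx reagent added for 30 - 60 minutes at room temperature; luminescence read.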
D1 potentiator = Potentiators of Human D1 Dopamine Receptor: qHTS; 360,000 tested, 0.036% active; AID 504651, 2011; potentiation, % at 10 µM; HEK293 TREx D1 cells, calcium flux, dopamine EC20 potentiation; in the data active = potentiation above about 30%; also: 0% is about no effect
D1 ag = Allosteric Agonists of the Human D1 Dopamine Receptor: qHTS | HEK293 T-REx D1 cells, calcium flux, agonist mode | activation, % at 2 µM | 360,000 tested, 1% active | AID 504660, 2011; in the data active = activation above about 30%; also: 0% is about no effect
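Tetracycline-induced HEK293 TREx D1 cells, force-coupled to calcium signalling, were dye-loaded with a no-wash calcium kit. Compound was pin-added after a 10 s baseline. Fluorescence was read kinetically at 1 cycle/s for 180 s, with calcium rises flagged as agonism.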
D3 antag = qHTS of D3 Dopamine Receptor Antagonist: qHTS. D(3) dopamine receptor (Homo sapiens), P35462. D3R cells, DiscoveRx beta-arrestin luminescence, antagonist mode; active compounds read low. max response, negative = inhibition, %. 360,000 tested, 2.5% active; in the data active = max response below about -50%; inconclusive = no clear call, values can overlap the other calls; also: % is scaled to controls: 0 for no effect and ±100 for the full control effect
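Cells plated overnight at 1500 cells/well, then exposed to library compounds with dopamine controls for 90 minutes at 37 degrees C. DiscoveRx reagent added for 30–60 minutes at room temperature; luminescence read, quantitative HTS format.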
The depositor's hits bear a star; ? = inconclusive; · = no result shown; ! = repeats disagree.

SMILES	D1 antag	D3 ag	D1 potentiator	D1 ag	D3 antag
Cc1cccnc1Nc1nc(-c2ccccn2)cs1	-7	-39	0	-1	-86*
COc1ccc2cc(C(C)C(=O)OC(C)C)ccc2c1 (configuration not stated)	-37*	-3	0	1	-20
Cc1ccc(OCCOCCn2ccnc2)c(Br)c1	-55*	-10	-8	31*	0
CNc1nc(NCc2ccccc2)c2sccc2n1	·	6	·	·	7
O=C(Oc1c(CN2CCOCC2)cc(Cl)c2cccnc12)c1ccc(F)cc1	3	-24	-4	0	-61*
Cc1occc1C(=O)/C(C#N)=C/c1ccc(O)c(Br)c1	-16	0	·	45*	3
O=C(O)c1cc2cc(Cl)ccc2[nH]1	·	-19	·	·	1
CCc1ccc(NC(=O)C2CCCN(S(=O)(=O)c3cccc4cccnc34)C2)cc1 (configuration not stated)	7	-3	-2	0	·
CCOC(=O)C1CCCN(CCC(=O)Nc2ccc3c(c2)CCC3)C1 (configuration not stated)	-4	-35	-5	0	-56*
CC(C)(C)c1ccc(S(=O)(=O)N2CCC(N3CCCCC3)CC2)cc1	-8	9	0	4	-2
COC(=O)c1ccc(NC(=O)n2ncc3c(C)cccc32)cc1	-70*	1	6	2	·
O=C(Nc1ccc(N2CCCC2)c(Cl)c1)c1ccco1	-10	-10	-4	0	-17
Cc1cccc(C)c1N(CC(=O)N1CCN(C)CC1)S(C)(=O)=O	-13	4	2	0	-79*
O=c1c(NCc2ccccc2Cl)nccn1-c1ccccc1	-3	-8	-4	3	·
O=C(Nc1ccc2nc3n(c(=O)c2c1)CCCCC3)c1cc([N+](=O)[O-])ccc1F	-6	-9	7	1	-19
NC(=O)CC(NC(=O)Cc1cccc2ccccc12)c1ccc(NC2CC3CCC2C3)c([N+](=O)[O-])c1 (configuration not stated)	6	-23	3	-1	-65*
Nc1nc(-c2cccs2)c(CC(=O)O)s1	-38*	3	10	-1	1
CCOc1ccc(NC(=O)c2ccc(Br)o2)c([N+](=O)[O-])c1	-45*	-1	-3	0	-6
COC(=O)Cn1c2nc3ccccc3nc2c2cccc(C)c21	17	9	-9	0	14
O=c1cc(CO)occ1O	·	13	·	·	·
CCC(C)c1ccccc1OCC(=O)Nc1ccc(S(=O)(=O)Nc2cc(C)on2)cc1 (configuration not stated)	0	8	2	0	·
Cc1coc2c(C)c3oc(=O)c(CCC(=O)NCCCn4ccnc4)c(C)c3cc12	-9	-48	0	1	-69*
O=[S+]([O-])(NC[C@H]1CCC[C@H](CN[S+](=O)([O-])c2c(F)cccc2F)C1)c1ccc2c(c1)OCCO2	2	·	2	7	·
NC(=O)CC(NC(=O)Cc1cccc2ccccc12)c1ccc(NCCOc2ccccc2)c([N+](=O)[O-])c1 (configuration not stated)	6	-31	-6	3	-80*
COCc1cc(C)nc(SCc2ccc(F)cc2)c1C#N	-18	1	-1	11	26
COc1cccc(N2CCN(C(=O)C3CCN(S(=O)(=O)c4c(C)noc4/C=C/c4ccccc4F)CC3)CC2)c1	5	0	-1	7	·
COc1ccc(NC(=O)C2=CC(c3ccc(C)cc3)=NS(=O)(=O)N2C)cc1	-33*	3	0	18	13
CCOc1ccc(S(=O)(=O)N2CCCC(C(=O)NCc3cccnc3)C2)cc1 (configuration not stated)	-31*	1	-9	1	19
COc1ccc(NC(=O)Cn2c(=O)n(-c3ccc(CC(=O)NCC4CCCO4)cc3)c(=O)c3ccccc32)c(OC)c1 (configuration not stated)	6	8	1	0	·
